Pf apPOL inh: Pf-apPOL inhibitors, biochemical, fluorescence; Plasmodium falciparum apicoplast DNA polymerase (apPOL); Recombinant Pf-apPOL, molecular beacon fluorescence, 1.5 h; inhibition, % at 10 µM; AID 1794808, 2022; hit rate 0.25% among 210,000
mHTT-CaM PPI inh: mutant huntingtin-calmodulin interaction inhibitors – biochemical, AlphaScreen, primary screen; P42858; AlphaScreen His-mHTT/GST-CaM binding, luminescence; inhibition, % at 15 µM; hit rate 3.6% among 190,000; AID 1671202, 2021;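 note: 0% = both proteins with DMSO and 100% = one protein alone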
* marks the source's active call; other numbers are inactive results; . = no result given. The sample as a whole holds a higher share of hits than the screen did. Cut-off read from the data, not from the text of the source: active = inhibition above about 50%; inactive = the rest.

SMILES | Pf apPOL inh | mHTT-CaM PPI inh
COc1ccc(C(=O)Oc2ccc3c(=O)c(-c4ccccc4)coc3c2)cc1 | 2 | 0
CC(C)Cn1cc2c3c(cccc31)CN(C(=O)c1ccncc1)CC2 | -1 | 55*
CC(C)C[C@@H](COCc1ccc(Cl)cc1)N1CCN(C(=O)c2ccc(C(F)(F)F)cc2)CCC1=O | -1 | 99*
Cc1cc(C)n2nc(SCCC(=O)NCc3ccccc3Cl)nc2n1 | -12 | -1
Cc1cc2c(cc1C)-c1c(ssc1=Nc1ccc(S(N)(=O)=O)cc1)C(C)(C)N2 | . | 20
O=C(NC1CCN(Cc2ccccc2)CC1)c1cccn2c(=O)c3cc(Cl)ccc3nc12 | -2 | 13
CN(C)c1ccc2c(c1)OC(N)=C(C#N)C2c1cc(Br)cs1 (configuration not stated) | -5 | 53*
O=C1CC(c2ccccc2F)c2c(n[nH]c2-c2ccccc2)N1 (configuration not stated) | 4 | 7
COc1ccc2c(c1)NC1(CCN(C(=O)COc3cccc(C)c3)CC1)c1cccn1-2 | -9 | 85*
Cc1ccc2[nH]cc(CCN3CC(C(=O)Nc4cc(Cl)ccc4C)CC3=O)c2c1 (configuration not stated) | -4 | 49
CCOc1ccccc1NC(=O)c1c(NCc2sccc2C)sc2c1CCC2 | -17 | 41
NC(=O)c1oc2ccccc2c1NC(=O)C12CC3CC(CC(C3)C1)C2 | 6 | 100*
O=C(CN1CCC(c2nnc(-c3ccco3)o2)CC1)N1CCc2ccccc21 | -2 | -7
CC1(C)CC(O)CC(C)(C)N1CC(O)COc1ccc(Cl)cc1Cl (configuration not stated) | 5 | -2
COc1ccc(Cl)cc1NC(=O)N1CC2CCCN2c2ccccc21 (configuration not stated) | -3 | 74*
Cc1ccccc1OCC(=O)O | 3 | -3
CC(=O)Nc1ccccc1/C=C/c1ccc2cccc(O)c2n1 | 4 | 26
Cn1c2ccc(Br)cc2c2nnc(SCC(=O)N=C3NC(=O)CS3)nc21 | 5 | 23
CCOC(=O)C1CCC(CNC(=O)N2CC(CC)Oc3ccccc32)CC1 (configuration not stated) | 2 | -7
CCN(CC)c1ccc(NC(=O)c2ncn[nH]2)cc1 | -2 | 41
Cc1cc(C)c2c(N)c(C(=O)Nc3nnc(-c4cccs4)s3)sc2n1 | -1 | .
CC(C)c1ccc(OCC(=O)Nc2cccc(-c3nc4ncccc4o3)c2)cc1 | -3 | 0
CC(C)CC(=O)N1CCc2c(c(C(=O)NCc3ccc(F)cc3)nn2C)C1 | -1 | 59*
CC1=NN(c2ccccc2)C(=O)/C1=C/c1ccc(N(C)C)c(Br)c1 | 3 | 65*
O=C1CCCC2=C1C(c1cccc(Cl)c1)C1C(=O)c3ccccc3C1=N2 (configuration not stated) | -10 | 4
SMILES | Pf apPOL inh | mHTT-CaM PPI inh
COC(=O)c1cccc(NC(=O)CCc2cccc3[nH]ccc23)c1 | 0 | 14
COC[C@@H]1CCCN1c1ccc2c(c1)O[C@@H](COCc1ccccc1)CN([C@@H](C)c1ccccc1)S2(=O)=O | 0 | -3
CCOc1ncccc1CNC(=O)c1c[nH]c2ccccc12 | 2 | -6
CCN1c2cc(C)ccc2-n2cccc2C12CCN(C(=O)Nc1ccc(OC)cc1)CC2 | -1 | 56*
Cc1ccccc1C1CCCN1C(=O)Cc1cccc(Cl)c1 (configuration not stated) | -4 | 7
CCOc1ccccc1C(=O)N1CCc2cc(OC)c(OC)cc2C1COc1ccc(OC)cc1 (configuration not stated) | -2 | 39
Cc1cc(C2C3=C(CC(C)(C)CC3=O)N=C3c4ccccc4C(=O)C32)cc(C)c1O (configuration not stated) | 0 | 38
O=C(CS(=O)(=O)c1cccc2nsnc12)Nc1ccccc1C(=O)O | 2 | 2
O=C(c1ccc(C(F)(F)F)cc1)N1CCC(=O)N([C@H](COCc2ccc(Cl)cc2)Cc2ccccc2)CC1 | -7 | 100*
CC(=O)Nc1ccc(C(=O)N2CCc3cn(CC(C)C)c4cccc(c34)C2)cc1 | -1 | 72*
CCN1CCN(c2nc(Cc3ccccc3)nc3sc4c(c23)CCCC4)CC1 | -6 | 66*
N#CC1=C(N)Oc2n[nH]c(-c3ccccn3)c2C1c1ccc([N+](=O)[O-])s1 (configuration not stated) | 5 | 99*
COc1ccccc1-n1nnc(C(=O)NCCc2ccccc2)c1N | -5 | -2
CCCCCCCCN1C(=O)CCC1=O | . | -9
Cc1ccc(OCC(O)CN2CCN(c3ccccc3)CC2)c(C)c1 (configuration not stated) | 2 | 14
COc1ccc(C(=O)N2CC(=O)Nc3ccc(Cl)cc3C2c2ccc(F)cc2)cc1OC (configuration not stated) | -10 | 71*
COc1ccc(O)c(C(=O)CC(=O)c2cccc(C)c2)c1 | -1 | 59*
Cc1ccc(C(=O)Nc2ccccc2C(N)=O)c(Cl)c1 | -35 | -7
Cc1cccc(-c2noc(C3CCCN3C(=O)Cc3cccc(Cl)c3)n2)c1 (configuration not stated) | -6 | 79*
Cc1scc2nc(C(=O)NCc3ccc(F)cc3)nc(N3CCCC3)c12 | -19 | 81*
O=C(COc1ccccc1Cl)Nc1cccc(-c2nc3ncccc3o2)c1 | -2 | -7
O=C(O)C1Nc2c(O)cc(Cl)c([N+](=O)[O-])c2C2C=CCC12 (configuration not stated) | -5 | 90*
O=C1c2ccccc2-c2onc3c(N4CCOCC4)cc(N4CCOCC4)c1c23 | -3 | 39
O=C(Nc1ccccc1)N1CCC(n2c(-c3ccco3)nc3cccnc32)C1 (configuration not stated) | 0 | 1
COc1ccc(-c2[nH]nc3c2C(c2cc(Cl)c(O)c(OC)c2)C(C#N)=C(N)O3)cc1 (configuration not stated) | 3 | 32
SMILES | Pf apPOL inh | mHTT-CaM PPI inh
C=CCN1C(=O)C2(Oc3ccccc3C3CC(c4ccccc4)=NN32)c2ccccc21 (configuration not stated) | 0 | 7
COc1cc(C2C(C#N)=C(N)Oc3n[nH]c(-c4cc(OC)c(OC)c(OC)c4)c32)ccc1O (configuration not stated) | -3 | 10
O=C(c1ccccc1Cl)N1CCc2c(nc3cc(-c4ccccc4)[nH]n3c2=O)C1 | -2 | 46
COc1ccc(OC(=O)c2cc3ccccc3oc2=O)cc1 | -3 | -6
COc1ccccc1/C=C1\C(=O)Nc2ccc(Br)cc21 | 3 | 30
Cc1ccc(S(=O)(=O)Nc2ccccc2-c2ccccc2)cc1 | -52 | -29
COc1ccccc1Cc1noc(C2CN(C(=O)C(C)(C)Oc3ccc(Cl)cc3)C2)n1 | -4 | 70*
Oc1c(Cl)cc(Cl)cc1C=NNC(=S)NCC1CCCO1 (configuration not stated) | 70* | .
COc1cc(OC)c2c(c1C(CCN1CCOCC1)c1ccc(N(C)C)cc1)OC(=O)CC2c1ccc(N(C)C)cc1 (configuration not stated) | -6 | 100*
Cc1c(C)c(C)c(S(=O)(=O)Nc2ccc(CC(=O)NCC(F)(F)F)cc2)c(C)c1C | 2 | 0
Cc1ccc2c(c1)OC=CC(C(=O)NC1CCCCC1)=C2 | 0 | -7
O=C(c1ccco1)N1CCN(C2CC(=O)N(c3ccc(F)cc3)C2=O)CC1 (configuration not stated) | -1 | -3
CN(CC(=O)NCc1cccnc1)S(=O)(=O)c1ccc2[nH]c3c(c2c1)CCCC3 | -5 | 21

Screens: PubChem, University of Kansas High Throughput Screening Laboratory
